The nature of assay [1]: qHTS assay for small molecules that induce genotoxicity in human embryonic kidney cells expressing luciferase-tagged ATAD5 (AID 651632). Note: nearly all actives have a fitted effect of over 15% in size. In outline: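 Concentration-response screen for ATAD5 upregulation in HEK293T luciferase reporter cells; 16 hr treatment at 37C, then luminescence after 30 min with Amplite at room temperature.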
A short description of assay [2]: qHTS assay for small molecule agonists of the p53 signaling pathway - cell viability (AID 651633; calls by dose curve;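 note: p53RE-bla HCT reporter cells with a stable beta-lactamase p53 reporter; series mostly up to about 83 µM; nearly all actives have a fitted effect of over 30% in size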). The method, boiled down: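 p53RE-bla cells, seeded at 4,000 per well and rested 5 h at 37 C/5% CO2, received compounds in DMSO for 16 h at 37 C. CellTiter-Glo was then added, and luminescence was read after 30 min at room temperature to gauge cytotoxicity.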
Assay [3] is described as follows: qHTS assay for small molecules that induce genotoxicity in human embryonic kidney cells expressing luciferase-tagged ATAD5 - cell viability (AID 651634; calls by dose curve; note: nearly all actives have a fitted effect of over 25% in size; note: potency is the fitted concentration of half-maximal effect). In outline: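 15.5 hr compound or vehicle exposure of HEK293T cells expressing luciferase-tagged ATAD5 at 37C; live-cell protease activity is read by fluorescence after 30 min of CellTiter-Fluor.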
Assay [4] is described as follows: qHTS assay for small molecule disruptors of the mitochondrial membrane potential - cell viability (AID 720634; calls by dose curve;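 note: human HepG2 liver cancer cells; series mostly up to about 83 µM; nearly all actives have a fitted effect of over 20% in size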). The method, boiled down:
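In this qHTS format, HepG2 cells plated overnight were pinned with compound, incubated 1 hr, and assayed for ATP luminescence with CellTiter-Glo after m-MPI dye addition.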
Background: qHTS replaces the single test concentration by a dilution series.

Assay [5] in a line: qHTS assay to test for compound auto fluorescence at 590 nm (red) in HepG2 cells (AID 720674). The method, boiled down: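 Compound auto-fluorescence is scored relative to Rose Bengal sodium, measured at 540/590 nm in live HepG2 cultures after 1 hr compound contact (37 C, 5% CO2).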
A short description of assay [6]: qHTS assay to test for compound auto fluorescence at 535 nm (green) in HepG2 cells (AID 720675).
The nature of assay [7]: qHTS assay to test for compound auto fluorescence at 460 nm (blue) in HEK293 cells (AID 720678). The method, boiled down:
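Cells were seeded and left to adhere for 4-5 hr at 37C. Compounds were then pin-transferred. After an overnight incubation at 37C under 5% CO2, intrinsic fluorescence at 405/460 nm was measured and referenced to triamterene.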

Assay [8] in a line: qHTS assay to test for compound auto fluorescence at 590 nm (red) in HEK293 cells (AID 720679). In outline: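 Each well held 2,000 HEK293 cells in medium containing 10% dialyzed FBS. Following 4-5 hr attachment at 37C, 23 nL test compound or DMSO was added; plates sat overnight, and red fluorescence (540/590nm) was recorded.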
Assay [9] in a line: qHTS assay to test for compound auto fluorescence at 535 nm (green) in HEK293 cells (AID 720680).
Assay [10] in a line: qHTS assay to test for compound auto fluorescence at 460 nm (blue) in HEK293 cell free culture (AID 720681). The method, boiled down:
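Test compounds were pinned into cell-free culture medium (DMEM with 10% FBS) and fluorescence was read directly at Ex/Em 405/460 nm. Signals were expressed as fluorescence equivalents of triamterene, with DMSO vehicle as control.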

Assay [11] can be described thus: qHTS assay to test for compound auto fluorescence at 535 nm (green) in HEK293 cell free culture (AID 720682). The method, boiled down: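 Compounds were pin-transferred into cell-free DMEM with 10% FBS, and green fluorescence was read at excitation 485 nm and emission 535 nm. Intensities were expressed as fluorescein-equivalent values.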
Assay [12] is described as follows: qHTS assay to test for compound auto fluorescence at 590 nm (red) in HEK293 cell free culture (AID 720683). The method, boiled down: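 Tox21 10K library compounds were pinned into cell-free DMEM with 10% FBS and fluorescence was read at excitation 540 nm. Activity is expressed as Rose Bengal sodium equivalency.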
Assay [13] in a line: qHTS assay to test for compound auto fluorescence at 590 nm (red) in HepG2 cell free culture (AID 720684). In outline: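 Ex 540 / Em 590 nm read of compound in cell-free MEM (10% FBS). Rose Bengal sodium reference.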
Assay [14] in a line: qHTS assay to test for compound auto fluorescence at 460 nm (blue) in HepG2 cell free culture (AID 720685). In outline: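 Cell-free plates of MEM plus 10% FBS received 23 nL compound or DMSO vehicle; blue-channel (405/460 nm) intensity scored against triamterene as reference fluorophore.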
Assay [15] is described as follows: qHTS assay to test for compound auto fluorescence at 535 nm (green) in HepG2 cell free culture (AID 720686).
Assay [16] in a line: qHTS assay to test for compound auto fluorescence at 460 nm (blue) in HepG2 cells (AID 720687). In outline: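 Cells (2,000/well in MEM with 10% FBS) attached overnight at 37 C, then were exposed to compound or DMSO for 1 hr at 37 C, 5% CO2. Fluorescence read at Ex/Em 405/460 nm, expressed as triamterene-equivalent signal.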
Assay [17] concerns the target Glucocorticoid receptor (Homo sapiens) (UniProt P04150). As to the kind of experiment: qHTS assay to identify small molecule agonists of the glucocorticoid receptor (GR) signaling pathway (AID 720691; active = well fitted activation curve with a large enough effect in the signal ratio in the repeat runs, not every such curve was filed as active; the % refers to the signal ratio). In outline: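 Measures GR pathway activation through a GRE-beta-lactamase reporter stably integrated in HeLa cells, with 18 h compound treatment at 37 C and fluorescence detection using a FRET substrate.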

The target is the same in assay [18]. The assay is described as follows: qHTS assay to identify small molecule antagonists of the glucocorticoid receptor (GR) signaling pathway (AID 720692; active = well fitted inhibition curve with a large enough effect in the signal ratio in the repeat runs, not every such curve was filed as active; the % refers to the signal ratio; note: potency is the fitted concentration of half-maximal effect). The method, boiled down: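 Tox21 10K library screened in concentration-response for blockade of dexamethasone (5 nM final)-induced GRE-bla reporter activity in HeLa cells; 18 h treatment, fluorescence read.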

Assay [19] in a line: qHTS assay for small molecule disruptors of the mitochondrial membrane potential (AID 720635). Note: potency is the fitted concentration of half-maximal effect. In outline: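 HepG2 cells (2,000/well) attached overnight at 37C, then took compound for 1 hr at 37C, 5% CO2. Mito-MPS dye was added for 30 min; fluorescence was read at 490/535 nm (monomers) and 540/590 nm (aggregates).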

Structures are written as SMILES. Unmarked numbers belong to inactive results. Results filed as inconclusive are left out. Activity calls are given as the source filed them. Unless noted, calls come from the whole dose curve; as a rule, active = well fitted curve in the direction sought with a large enough effect in the repeat runs; inconclusive = weak or mixed curves; inactive = no such curve, though single readings can be large; an effect the other way counts as inactive or inconclusive.

These results are taken from PubChem BioAssay (Tox21).

Sequence of Glucocorticoid receptor (Homo sapiens) (P04150 whole entry, looked up): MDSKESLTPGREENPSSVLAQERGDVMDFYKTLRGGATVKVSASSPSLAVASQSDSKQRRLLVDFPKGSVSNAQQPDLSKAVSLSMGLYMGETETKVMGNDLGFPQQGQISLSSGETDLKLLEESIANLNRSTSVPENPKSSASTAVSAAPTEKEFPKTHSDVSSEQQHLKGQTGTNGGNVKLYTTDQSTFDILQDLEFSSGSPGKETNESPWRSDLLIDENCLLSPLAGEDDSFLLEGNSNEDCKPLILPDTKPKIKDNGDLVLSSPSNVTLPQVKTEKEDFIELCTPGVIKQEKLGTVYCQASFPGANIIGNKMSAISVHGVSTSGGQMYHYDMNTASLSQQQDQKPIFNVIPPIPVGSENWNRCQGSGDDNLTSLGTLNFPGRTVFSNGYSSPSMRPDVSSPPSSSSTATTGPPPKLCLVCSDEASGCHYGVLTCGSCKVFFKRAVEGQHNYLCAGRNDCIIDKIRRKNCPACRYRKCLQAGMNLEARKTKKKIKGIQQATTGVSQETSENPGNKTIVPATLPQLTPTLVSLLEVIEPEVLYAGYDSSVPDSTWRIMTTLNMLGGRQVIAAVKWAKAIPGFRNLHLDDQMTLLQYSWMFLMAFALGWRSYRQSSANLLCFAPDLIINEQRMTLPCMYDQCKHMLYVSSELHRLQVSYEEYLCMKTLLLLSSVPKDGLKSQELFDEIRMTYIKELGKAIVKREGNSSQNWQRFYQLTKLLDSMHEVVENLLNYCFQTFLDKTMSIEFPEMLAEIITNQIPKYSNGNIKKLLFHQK

For the compound `NC(=O)CI`, the Potency entry in assay [1], in [2], in assay [3] and in assay [4] was “inactive” throughout. The result in assay [5], in assay [6], in assay [7], in assay [8], in assay [9] and in [10] was inactive. Moreover, the call in assay [11], in assay [12], in assay [13], in [14], in [15] and in assay [16] was inactive.
As to `Clc1cc(Cl)c(Cl)c(Cl)c1`, the Potency entry in [1], in assay [2], in assay [3] and in assay [4] was “inactive” each time. Moreover, the outcome in [5], in assay [6], in assay [7], in assay [8], in assay [9] and in assay [10] was inactive. In addition, the compound was classed as inactive in [11], in [12], in assay [13], in assay [14], in [15] and in assay [16]. Besides, the outcome in assay [17] was inactive.
As to `CCC(Cl)CCl` (configuration not stated), the Potency entry in assay [1], in [2], in assay [3] and in assay [4] was “inactive” throughout. Moreover, the call in [5], in [6], in assay [7], in assay [8], in assay [9] and in assay [10] was inactive. The outcome in [11], in assay [12], in assay [13], in [14], in assay [15] and in assay [16] was inactive.
Take `NCC(CC(=O)O)c1ccc(Cl)cc1` (configuration not stated): the Potency result in [1], in [2], in [3], in [4] and in [18] was “inactive” throughout. Also, the result in assay [5], in [6], in [7], in assay [8], in assay [9] and in [10] was inactive. Moreover, the compound was called inactive in [11], in [12], in assay [13], in assay [14], in assay [15] and in assay [16]. Also, in assay [17], the call was inactive.
Regarding `CNP(=O)(OC)Oc1ccc(C(C)(C)C)cc1Cl` (configuration not stated), the Potency entry in assay [1], in assay [2], in assay [3], in assay [4] and in [19] was “inactive” throughout. Also, the compound was classed as inactive in assay [5], in assay [6], in [7], in [8], in assay [9] and in assay [10]. Further, the outcome in [11], in assay [12], in assay [13], in assay [14], in [15] and in assay [16] was inactive. Moreover, the call in assay [17] was inactive.
In the case of `C=CC[C@]1(O)CC[C@H]2[C@@H]3CCC4=CC(=O)CCC4=C3C=C[C@@]21C`, the Potency result in assay [1], in [2], in assay [3], in assay [4] and in assay [19] was “inactive” throughout. The compound was called inactive in [5], in assay [6], in assay [7], in assay [8], in [9] and in assay [10]. The compound was called inactive in [11], in assay [12], in assay [13], in assay [14], in assay [15] and in assay [16]. Besides, in assay [17], the call was inactive. Moreover, the Potency in [18] is 0.301 µM (active).
Consider `O=C(Nc1ccccc1)Nc1cnns1`, for which the Potency result in assay [1], in assay [2], in assay [3], in [4] and in [18] was “inactive” each time. Also, the Potency in assay [19] is 3.06 µM (active). Moreover, the compound was classed as inactive in [5], in assay [6], in assay [7], in [8], in [9] and in [10]. Moreover, the result in [11], in assay [12], in [13], in assay [14], in assay [15] and in assay [16] was inactive.
Consider `C=COC(C)=O`, for which the Potency result in assay [1], in assay [2], in [3] and in assay [4] was “inactive” in each case. In addition, the result in assay [5], in [6], in [7], in [8], in assay [9] and in [10] was inactive. The compound was called inactive in assay [11], in assay [12], in [13], in assay [14], in assay [15] and in assay [16].
For the compound `O=C(CBr)c1ccccc1`, the Potency result in assay [1], in assay [2], in assay [3], in assay [4] and in [19] was “inactive” throughout. The call in [5], in [6], in assay [7], in [8], in assay [9] and in assay [10] was inactive. For the same compound, the compound was called inactive in [11], in assay [12], in assay [13], in assay [14], in assay [15] and in [16]. Also, the outcome in [17] was inactive.
Regarding `CCOC(=O)[C@]1(c2ccccc2)Oc2ccccc2[C@@H]1N`, the Potency entry in assay [1], in assay [2], in [3] and in assay [4] was “inactive” each time. The compound was called inactive in assay [5], in assay [6], in [7], in [8], in assay [9] and in assay [10]. Also, the compound was called inactive in assay [11], in assay [12], in [13], in [14], in [15] and in assay [16].
`CCn1cc[n+](C)c1`: the Potency result in [1], in assay [2], in assay [3], in assay [4] and in assay [19] was “inactive” throughout. In addition, the outcome in [5], in assay [6], in [7], in assay [8], in [9] and in [10] was inactive. The compound was classed as inactive in [11], in assay [12], in assay [13], in assay [14], in assay [15] and in [16].
As for `CC1C(=O)C[C@]2(C(C)C)C[C@H]12` (some centres not stated), the Potency entry in assay [1], in assay [2], in assay [3], in assay [4] and in assay [19] was “inactive” throughout. Besides, the compound was classed as inactive in assay [5], in [6], in [7], in [8], in assay [9] and in assay [10]. Also, the call in assay [11], in assay [12], in [13], in assay [14], in [15] and in assay [16] was inactive.
With `CCOP(=S)(OCC)SCSCC`, the Potency entry in [1], in assay [2], in assay [3] and in [4] was “inactive” each time. Besides, the compound was classed as inactive in [5], in [6], in assay [7], in assay [8], in [9] and in assay [10]. In addition, the compound was called inactive in assay [11], in assay [12], in assay [13], in assay [14], in assay [15] and in assay [16]. In addition, the call in [17] was inactive.
`CCOP(=O)(OCC)Oc1ccc([N+](=O)[O-])cc1`: the Potency entry in [1], in [2], in assay [3], in assay [4] and in assay [19] was “inactive” each time. For the same compound, the compound was classed as inactive in assay [5], in assay [6], in [7], in assay [8], in [9] and in assay [10]. The outcome in assay [11], in [12], in assay [13], in assay [14], in assay [15] and in [16] was inactive.
As to `ClCCCCBr`, the Potency result in assay [1], in assay [2], in [3] and in assay [4] was “inactive” throughout. Also, the compound was classed as inactive in assay [5], in assay [6], in assay [7], in assay [8], in assay [9] and in assay [10]. Further, the compound was called inactive in assay [11], in assay [12], in assay [13], in [14], in [15] and in assay [16].
As for `Nc1ccc([N+](=O)[O-])cc1[N+](=O)[O-]`, the Potency result in assay [1], in [2] and in assay [4] was “inactive” each time. The Potency in assay [3] is 15 µM (active); in [19] it was 29.9 µM (active). Also, the outcome in assay [5], in assay [6], in assay [8], in [9], in assay [10] and in [11] was inactive. In addition, the outcome in assay [12], in [13], in [14], in assay [15] and in assay [16] was inactive.
